According to PubChem BioAssay AID372 (MTDP, 2006):
Out of some 100,000 compounds screened, about 770 (0.77%) were called active. Shown is part of a subset that was picked to be rich in actives. Values without a mark were called inactive. No stated cut-off is given here; in the data, active means inhibition above about 50%; inactive means the rest.

The compounds below were run against Gag-Pol polyprotein (Human immunodeficiency virus type 1 group M subtype B (isolate HXB2)) (UniProt P04585) (assay: RNase H inhibition, HIV 1 Gag Pol polyprotein, FRET biochemical assay, screening (AID 372)). Conditions: HIV-1 RT RNase H, FRET RNA/DNA substrate fluorescence; at 10 µM; stronger effect = higher value.
`O=C1NC(=O)c2ccc3c4c(ccc1c24)CC3` gave an inhibition of 2%. Work on `CCCCOc1ccc(C(=O)N2CCCc3ccccc32)cc1` yielded an inhibition of 13%. Compound `COc1ccc(-c2ccccc2)cc1NCC1CC=CCC1` (configuration not stated) has an inhibition of 21%. In the case of `COc1cc(/C=N/N2C(=O)C3C4C=CC(C4)C3C2=O)cc(I)c1O` (configuration not stated), the inhibition is reported as 56% (active). For `O=c1oc2ccccc2cc1-c1csc(-c2ccc(O)cc2)n1`, the inhibition was 43%. In the case of `CCCN(CCC)CCCNC(=O)/C=N\O`, the inhibition is reported as 6%. `CCC1CCc2c(sc(NC(=O)c3ccc(Br)o3)c2C(=O)OC)C1` (configuration not stated) showed an inhibition of 13%. For `COc1ccc(-n2c(C)cc(/C=C(\C#N)C(=O)Nc3ccccc3)c2C)cc1`, the inhibition was 11%. `CCn1c(-c2ccccc2C)n[nH]c1=S` showed an inhibition of 2%. Work on `O=C(/C=C/c1ccc(-c2ccccc2[N+](=O)[O-])o1)Nc1ccc(-c2nc3ncccc3o2)cc1` yielded an inhibition of 16%. `CCOC(=O)c1cc(-c2ccccc2)sc1NC(=O)c1ccc([N+](=O)[O-])cc1` showed an inhibition of 22%. `Cc1ccc(S(=O)(=O)N2CCC(CN3C(=O)c4cccc5cccc(c45)C3=O)CC2)cc1` gave an inhibition of 25%. For `CCOC(=O)C1=C(C)N=c2s/c(=C\c3ccc(OCc4cccc5ccccc45)c(OC)c3)c(=O)n2C1c1ccc(OC)c(OC)c1` (configuration not stated), the inhibition was 55% (active). For `O=C(Nc1ccc2oc(-c3ccccc3)nc2c1)c1ccc(-c2ccc([N+](=O)[O-])cc2)o1`, the inhibition was 54% (active). `S=C(NCCc1ccccc1)Nc1ccc(Cl)cc1Cl` showed an inhibition of 46%. With `COCCOC(=O)c1ccc(NC(=O)C(C)Oc2ccc(Cl)cc2C)cc1` (configuration not stated) the inhibition was 11%. With `CCOC(=O)C1=C(C)N(C)C(=O)NC1c1ccc2c(c1)OCO2` (configuration not stated) the inhibition was 7%. `COc1cc(/C=C2\SC(=S)N(C3CCCCC3)C2=O)ccc1O` gave an inhibition of 8%. Compound `CCOc1ccccc1OCCOc1ccc(C)cc1C(C)(C)C` has an inhibition of 17%. Work on `C/C(=N\N1CCN(Cc2cccc3ccccc23)CC1)c1cccs1` yielded an inhibition of 19%. `Cc1ccccc1N=C(NOCc1ccc(Cl)cc1Cl)c1nonc1N` showed an inhibition of 13%. `Cc1cc([N+](=O)[O-])ccc1-c1ccc(C(=O)Nc2ccc(I)cc2Cl)o1` was tested, and the inhibition was 24%. Compound `Oc1ccccc1/C=N/n1c(-c2ccccc2)n[nH]c1=S` has an inhibition of 11%. `COc1ccc(CCN2C(=O)/C(=C\c3cccc4ccccc34)SC2=S)cc1OC` showed an inhibition of 9%. `O=C(Nc1cccc(Cl)c1Cl)c1ccc(Br)o1` was tested, and the inhibition was 16%. `O=C(NC(=S)Nc1ccc(O)c(-c2nc3ccccc3o2)c1)c1ccc(F)cc1` was tested, and the inhibition was 56% (active). `CCOc1ccc(Cc2c(O)n(-c3ccccc3)c(=S)[nH]c2=O)cc1` was tested, and the inhibition was 18%. Compound `COc1cc(C2C(C(=O)Nc3cccc(C)n3)=C(C)NC3=C2C(=O)CC(C)(C)C3)cc(OC)c1OC` (configuration not stated) has an inhibition of 7%. Work on `COc1cccc(/C=C2\C(=O)NC(=O)N(c3ccc(Cl)c(Cl)c3)C2=O)c1` yielded an inhibition of 1%. In the case of `Cc1ccc(S(=O)(=O)c2nc(Nc3ccccc3C)sc2Cl)cc1`, the inhibition is reported as 59% (active). `O=C(N/N=C\c1ccc[nH]1)c1cccc2c3c([nH]c12)CCCC3` showed an inhibition of 24%. Compound `O=C(O)c1c[nH]c2ccc(Br)cc2c1=O` has an inhibition of 13%. `COc1ccccc1NC(=O)c1ccc(CN(c2ccccc2)S(C)(=O)=O)cc1` was tested, and the inhibition was 0%. In the case of `CCN1C(=O)/C(=C\c2ccc(O)c(O)c2)SC1=S`, the inhibition is reported as 81% (active). `COc1cc(/C=N/n2cnnc2)ccc1OCCSc1ccc(C)cc1` gave an inhibition of 15%. For `COc1ccc(/C=C2\C(=O)NC(=O)N(c3ccccc3)C2=O)cc1I`, the inhibition was 39%. For `O=C1NN(c2ccccc2)C(=O)/C1=C/c1ccc(-c2cccc([N+](=O)[O-])c2)o1`, the inhibition was 31%. Compound `O=C(/C=C/c1ccc(-c2ccc(Cl)c(Cl)c2)o1)c1ccco1` has an inhibition of 2%. With `CCOc1cc(C(=S)N2CCC(C)CC2)ccc1O` the inhibition was 50% (active). With `Cc1cccc(C)c1NC(=O)c1ccc(N(C)S(=O)(=O)c2ccccc2)cc1` the inhibition was 57% (active). With `CCOc1cc(/C=C2/SC(=S)NC2=O)cc([N+](=O)[O-])c1OCCCOc1ccc(Cl)cc1` the inhibition was 27%. `C=CCNC(=S)Nc1ccc2nc3c4ccccc4c4ccccc4c3nc2c1` gave an inhibition of 24%. In the case of `Oc1[nH]c2ccc(Br)cc2c1N=Nc1ccc2ccccc2n1`, the inhibition is reported as 52% (active). `Cc1ccc(C(=O)/C=C/c2ccc(OCc3ccccc3)cc2)cc1` showed an inhibition of 4%. `Cc1cc2nc3s/c(=C/c4ccc(F)cc4)c(=O)n3c2cc1C` was tested, and the inhibition was 1%. `COc1ccc(/C=C\C(=O)c2c(-c3ccccc3)c3cc(C)ccc3[nH]c2=O)cc1` gave an inhibition of 7%. `COc1ccc(C(=O)NC(=S)Nc2ccc3oc(-c4ccccc4)nc3c2)cc1Br` was tested, and the inhibition was 47%. `CCN(CC)c1ccc2cc(-c3nnc(NCc4ccc(F)cc4)s3)c(=O)oc2c1` showed an inhibition of 0%. `OCCNc1nc(-c2ccccc2Cl)nc2ccccc12` gave an inhibition of 0%. In the case of `O=C(/C=C/c1ccc(-c2cc(Cl)ccc2Cl)o1)c1ccc(F)cc1`, the inhibition is reported as 52% (active). With `Cc1c(Cl)c(=O)oc2cc(OCC(=O)c3ccc(Cl)cc3)ccc12` the inhibition was 50% (active). `CCCC1CCC(c2ccc(OCC)cc2)=CC1=O` (configuration not stated) was tested, and the inhibition was 8%. Compound `Cc1cc(Cl)ccc1OCC(=O)Nc1ccccc1C(N)=O` has an inhibition of 7%. For `COc1cc(OC)c(NC(=O)C(Cl)(Cl)Cl)cc1Cl`, the inhibition was 2%. `Cc1cc(OCC(=O)N2CCN(c3ccccn3)CC2)ccc1Br` showed an inhibition of 24%. `O=c1[nH]c(-c2cccc(O)c2)nc2sc3c(c12)CCCC3` showed an inhibition of 22%. `C=CCc1cccc2cc(C(=O)NNC(=O)c3ccc(OC)cc3)c(=O)oc12` showed an inhibition of 1%. In the case of `Cc1ccc(N(CC(=O)NCc2cccnc2)S(=O)(=O)c2ccc(F)cc2)cc1`, the inhibition is reported as 2%. `OC1CC(c2ccccc2)NC2(CCCCC2)C1` (configuration not stated) was tested, and the inhibition was 2%. In the case of `C/C(=N\Nc1ccc([N+](=O)[O-])cc1)c1ccc([N+](=O)[O-])o1`, the inhibition is reported as 8%. For `CC1CCc2c(sc(N)c2C#N)C1` (configuration not stated), the inhibition was 57% (active). `Cc1ccc(C)c(OCCOc2c(Cl)cc(Cl)cc2/C=C2\SC(=S)NC2=O)c1` showed an inhibition of 33%. For `Cc1n[nH]c(C)c1Sc1ccc(Br)cc1`, the inhibition was 50% (active). In the case of `CCOC(=O)c1c(C)oc2ccc(NS(=O)(=O)c3cc(C)ccc3C)cc12`, the inhibition is reported as 22%. For `O=C1c2cccc3c([N+](=O)[O-])ccc(c23)N1c1ccccc1`, the inhibition was 56% (active). `Cc1cccc(C)c1NC(=O)c1ccc(N(Cc2ccc(Cl)cc2)S(C)(=O)=O)cc1` was tested, and the inhibition was 15%. With `CS(=O)(=O)N(Cc1ccc(C(=O)Nc2cccc(C(F)(F)F)c2)cc1)c1ccccc1` the inhibition was 58% (active).
